From PubChem BioAssay AID1159580 (chemical genetic matrix, 2015)
Hit rate of the full screen: of about 5,500 compounds, about 2,000 (36%) were called active. Inconclusive results (about 18%) are left out. This is one part of the list. Unmarked numbers belong to inactive results. Cut-off read from the data, not from the text of the source: active = normalized growth mostly below about 0.91 (no sharp cut-off); inconclusive = no clear call, values can overlap the other calls; inactive = mostly above about 0.92.

Test: chemical genetic growth profiling, strain panel (AID 1159580);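 note: tested at 20 µM; growth read once vehicle control cultures reached saturation at 30 °C; 1 = growth at the plate median or of vehicle wells; lower values mean less growth of the strain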
Conditions: S. cerevisiae deletion strains, growth OD
[1] = locus YAL040C, strain CLN3, active compounds read low
[2] = locus YCL061C, strain MRC1 (second series), active compounds read low
[3] = locus YDR363W, strain ESC2, active compounds read low
[4] = locus YER002W, strain NOP16, active compounds read low
[5] = locus YNL175C, strain NOP13, active compounds read low
[6] = locus YNL197C, strain WHI3, active compounds read low
[7] = locus YNL224C, strain SQS1, active compounds read low
[8] = locus YOR083W, strain WHI5 (second series), active compounds read low
[9] = locus YPL055C, strain LGE1, active compounds read low
[10] = locus YPL241C, strain CIN2, active compounds read low
[11] = locus YMR307W, strain GAS1, active compounds read low

Structure (SMILES)	normalized growth (locus YAL013W, strain DEP1, active compounds read low)	normalized growth [1]	normalized growth [2]	normalized growth [3]	normalized growth [4]	normalized growth (locus YNL153C, strain GIM3, active compounds read low)	normalized growth [5]	normalized growth [6]	normalized growth [7]	normalized growth [8]	normalized growth [9]	normalized growth [10]	normalized growth (locus YJR075W, strain HOC1, active compounds read low)	normalized growth [11]	normalized growth (locus YDR150W, strain NUM1, active compounds read low)	normalized growth (locus YGR078C, strain PAC10, active compounds read low)	normalized growth (locus YNL128W, strain TEP1, active compounds read low)	normalized growth (locus YNL322C, strain KRE1, active compounds read low)
N#Cc1c(-c2ccccc2)no[n+]1[O-]	0.942	0.674 (active)	0.995	1	0.85 (active)	0.515 (active)	0.774 (active)	0.902	0.926	0.253 (active)	0.953	1						
Cc1ccc(O)c(N=Nc2ccccc2)n1		0.96	0.934 (active)	0.896	1.03		0.985	0.977	0.993	0.738 (active)	0.425 (active)		0.855 (active)	0.984				
NC1CCN(c2cccc(Cl)n2)CC1		1.01	1	1.01	0.991		0.991	1	1.01	0.991		1		1.02	1.01	1.01	1.01	0.984
